# Measurements from PubChem BioAssay AID1159580 (chemical genetic matrix, 2015).
# Several values for one entry are separate records, joined by “and”; a condition that tells them apart may be missing. Equal values may be shown once. About 2,000 (36%) of roughly 5,500 compounds were called active. Another 18% or so got no clear call; they are omitted. Cut-off read from the data, not from the text of the source: active = normalized growth mostly below about 0.91 (no sharp cut-off); inconclusive = no clear call, values can overlap the other calls; inactive = mostly above about 0.92. The list shows a part of the results.
# Test: chemical genetic growth profiling, strain panel (AID 1159580);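 note: tested at 20 µM; growth read once vehicle control cultures reached saturation at 30 °C; 1 = growth at the plate median or of vehicle wells; lower values mean less growth of the strain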
# Conditions: S. cerevisiae deletion strains, growth OD
smiles,measurement,setting,value
CC(=O)O[C@]1(C(C)=O)CCC2C3C=C(C)C4=CC(=O)CCC4(C)C3CCC21C (stereo partly specified),normalized growth,"locus YAL013W, strain DEP1, stronger effect = lower value",0.897 (active)
same,normalized growth,"locus YAL021C, strain ccr4, stronger effect = lower value",1.04 (inactive)
same,normalized growth,"locus YAL026C, strain drs2, stronger effect = lower value",0.961 (inactive)
same,normalized growth,"locus YAL030W, strain snc1, stronger effect = lower value",0.959 (inactive)
same,normalized growth,"locus YBL061C, strain skt5, stronger effect = lower value",0.932 (inactive)
same,normalized growth,"locus YBR009C, strain hhf1, stronger effect = lower value",0.916 (inactive)
same,normalized growth,"locus YBR021W, strain FUR4, stronger effect = lower value",0.924 (inactive)
same,normalized growth,"locus YBR023C, strain chs3, stronger effect = lower value",0.92 (inactive)
same,normalized growth,"locus YBR171W, strain sec66, stronger effect = lower value",0.926 (inactive)
same,normalized growth,"locus YBR229C, strain ROT2, stronger effect = lower value",0.985 (inactive)
same,normalized growth,"locus YBR231C, strain swc5, stronger effect = lower value",0.933 (inactive)
same,normalized growth,"locus YBR279W, strain paf1, stronger effect = lower value",0.993 (inactive)
same,normalized growth,"locus YCL011C, strain gbp2, stronger effect = lower value",0.975 (inactive)
same,normalized growth,"locus YCL016C, strain dcc1, stronger effect = lower value",0.971 (inactive)
same,normalized growth,"locus YCL029C, strain bik1, stronger effect = lower value",0.958 (inactive)
same,normalized growth,"locus YCL069W, strain vba3, stronger effect = lower value",0.929 (inactive)
same,normalized growth,"locus YCR088W, strain abp1, stronger effect = lower value",0.958 (inactive)
same,normalized growth,"locus YDL005C, strain med2, stronger effect = lower value",0.934 (inactive)
same,normalized growth,"locus YDL035C, strain GPR1, stronger effect = lower value",0.908 (inactive)
same,normalized growth,"locus YDL040C, strain nat1, stronger effect = lower value",0.968 (inactive)
same,normalized growth,"locus YDL074C, strain BRE1, stronger effect = lower value",0.784 (inactive)
same,normalized growth,"locus YDL101C, strain DUN1, stronger effect = lower value",0.982 (inactive)
same,normalized growth,"locus YDL134C, strain PPH21, stronger effect = lower value",0.996 (inactive)
same,normalized growth,"locus YDL185W, strain tfp1, stronger effect = lower value",0.984 (inactive)
same,normalized growth,"locus YDL192W, strain arf1, stronger effect = lower value",0.957 (inactive)
same,normalized growth,"locus YDR001C, strain nth1, stronger effect = lower value",0.964 (inactive)
same,normalized growth,"locus YDR069C, strain doa4, stronger effect = lower value",0.978 (inactive)
same,normalized growth,"locus YDR101C, strain arx1, stronger effect = lower value",0.969 (inactive)
same,normalized growth,"locus YDR137W, strain rgp1, stronger effect = lower value",0.775 (active)
same,normalized growth,"locus YDR150W, strain NUM1, stronger effect = lower value",0.993 (inactive)
same,normalized growth,"locus YDR159W, strain sac3, stronger effect = lower value",0.892 (inactive)
same,normalized growth,"locus YDR162C, strain NBP2, stronger effect = lower value",0.804 (active)
same,normalized growth,"locus YDR195W, strain ref2",0.976 (inactive)
same,normalized growth,"locus YDR297W, strain sur2, stronger effect = lower value",0.951 (inactive)
same,normalized growth,"locus YDR318W, strain mcm21, stronger effect = lower value",0.92 (inactive)
same,normalized growth,"locus YDR334W, strain swr1, stronger effect = lower value",0.962 (inactive)
same,normalized growth,"locus YDR335W, strain msn5, stronger effect = lower value",0.957 (inactive)
same,normalized growth,"locus YDR388W, stronger effect = lower value",0.975 (inactive)
same,normalized growth,"locus YDR392W, strain spt3, stronger effect = lower value",0.445 (active)
same,normalized growth,"locus YDR502C, strain sam2, stronger effect = lower value",0.904 (active)
same,normalized growth,"locus YEL003W, strain gim4, stronger effect = lower value",0.941 (inactive)
same,normalized growth,"locus YEL037C, strain rad23, stronger effect = lower value",0.969 (inactive)
same,normalized growth,"locus YEL061C, strain CIN8 (second series), stronger effect = lower value",0.959 (inactive)
same,normalized growth,"locus YEL061C, strain CIN8, stronger effect = lower value",0.989 (inactive)
same,normalized growth,"locus YER015W, strain faa2, stronger effect = lower value",0.971 (inactive)
same,normalized growth,"locus YER016W, strain bim1, stronger effect = lower value",0.966 (inactive)
same,normalized growth,"locus YER110C, stronger effect = lower value",0.958 (inactive)
same,normalized growth,"locus YER111C, strain swi4, stronger effect = lower value",0.963 (inactive)
same,normalized growth,"locus YER155C, strain BEM2 (second series), stronger effect = lower value",0.859 (active)
same,normalized growth,"locus YER155C, strain BEM2, stronger effect = lower value",1.01 (inactive)
same,normalized growth,"locus YER167W, strain BCK2, stronger effect = lower value",0.88 (active)
same,normalized growth,"locus YFR010W, strain ubp6, stronger effect = lower value",0.961 (inactive)
same,normalized growth,"locus YGL078C, strain dbp3, stronger effect = lower value",0.992 (inactive)
same,normalized growth,"locus YGL086W, strain mad1, stronger effect = lower value",0.91 (active)
same,normalized growth,"locus YGL167C, strain pmr1, stronger effect = lower value",0.955 (inactive)
same,normalized growth,"locus YGL173C, strain kem1, stronger effect = lower value",0.92 (inactive)
same,normalized growth,"locus YGL227W, strain vid30, stronger effect = lower value",0.968 (inactive)
same,normalized growth,"locus YGL240W, strain doc1, stronger effect = lower value",0.925 (inactive)
same,normalized growth,"locus YGL248W, strain PDE1, stronger effect = lower value",0.992 (inactive)
same,normalized growth,"locus YGL253W, strain hxk2, stronger effect = lower value",0.915 (inactive)
same,normalized growth,"locus YGR078C, strain PAC10, stronger effect = lower value",0.836 (active)
same,normalized growth,"locus YGR135W, strain pre9, stronger effect = lower value",0.883 (active)
same,normalized growth,"locus YGR229C, strain SMI1, stronger effect = lower value",0.643 (active)
same,normalized growth,"locus YGR252W, strain gcn5, stronger effect = lower value",0.862 (inactive)
same,normalized growth,"locus YHR013C, strain ard1, stronger effect = lower value",0.998 (inactive)
same,normalized growth,"locus YHR027C, strain rpn1, stronger effect = lower value",0.981 (inactive)
same,normalized growth,"locus YHR030C, strain SLT2, stronger effect = lower value",0.917 (active) and 0.949 (inactive)
same,normalized growth,"locus YHR079C, strain IRE1 (second series), stronger effect = lower value",0.969 (inactive)
same,normalized growth,"locus YHR079C, strain IRE1, stronger effect = lower value",0.958 (inactive)
same,normalized growth,"locus YHR094C, strain hxt1, stronger effect = lower value",0.98 (inactive)
same,normalized growth,"locus YHR129C, strain ARP1, stronger effect = lower value",0.94 (inactive)
same,normalized growth,"locus YHR142W, strain chs7, stronger effect = lower value",0.815 (active)
same,normalized growth,"locus YHR200W, strain rpn10, stronger effect = lower value",0.956 (inactive)
same,normalized growth,"locus YIL066C, strain RNR3, stronger effect = lower value",0.878 (inactive)
same,normalized growth,"locus YIL073C, strain SPO22, stronger effect = lower value",0.887 (inactive)
same,normalized growth,"locus YIL125W, strain kgd1, stronger effect = lower value",0.982 (inactive)
same,normalized growth,"locus YIR030C, strain dcg1, stronger effect = lower value",0.973 (inactive)
same,normalized growth,"locus YJL092W, strain hpr5, stronger effect = lower value",0.944 (inactive)
same,normalized growth,"locus YJL095W, strain BCK1 (second series), stronger effect = lower value",0.931 (inactive)
same,normalized growth,"locus YJL095W, strain BCK1, stronger effect = lower value",0.741 (active) and 0.98 (inactive)
same,normalized growth,"locus YJL115W, strain asf1, stronger effect = lower value",0.973 (inactive)
same,normalized growth,"locus YJL129C, strain trk1, stronger effect = lower value",0.854 (active)
same,normalized growth,"locus YJL134W, strain LCB3, stronger effect = lower value",0.989 (inactive)
same,normalized growth,"locus YJL154C, strain vps35, stronger effect = lower value",0.964 (inactive)
same,normalized growth,"locus YJL164C, strain tpk1, stronger effect = lower value",0.951 (inactive)
same,normalized growth,"locus YJL166W, strain qcr8, stronger effect = lower value",0.863 (active)
same,normalized growth,"locus YJL168C, strain set2, stronger effect = lower value",0.969 (inactive)
same,normalized growth,"locus YJL187C, strain SWE1 (second series), stronger effect = lower value",0.98 (inactive)
same,normalized growth,"locus YJR043C, strain POL32, stronger effect = lower value",0.85 (active)
same,normalized growth,"locus YJR066W, strain TOR1, stronger effect = lower value",0.929 (inactive)
same,normalized growth,"locus YJR075W, strain HOC1, stronger effect = lower value",0.952 (inactive)
